Values without a mark were called inactive. No rule for the calls is given here.

The target of this assay is Pantothenate synthetase (Mycobacterium tuberculosis (strain ATCC 25618 / H37Rv)) (UniProt P9WIL5). Description: Recombinant Mtb pantothenate synthetase (PanC) inhibitors, coupled enzyme, confirmatory (AID 375).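 Also: 0% = full reaction with vehicle and 100% = no enzyme background.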 The following applies: coupled enzyme assay; at 10 µM, hits give high values.
Sequence of Pantothenate synthetase (Mycobacterium tuberculosis (strain ATCC 25618 / H37Rv)) (P9WIL5 whole entry, looked up): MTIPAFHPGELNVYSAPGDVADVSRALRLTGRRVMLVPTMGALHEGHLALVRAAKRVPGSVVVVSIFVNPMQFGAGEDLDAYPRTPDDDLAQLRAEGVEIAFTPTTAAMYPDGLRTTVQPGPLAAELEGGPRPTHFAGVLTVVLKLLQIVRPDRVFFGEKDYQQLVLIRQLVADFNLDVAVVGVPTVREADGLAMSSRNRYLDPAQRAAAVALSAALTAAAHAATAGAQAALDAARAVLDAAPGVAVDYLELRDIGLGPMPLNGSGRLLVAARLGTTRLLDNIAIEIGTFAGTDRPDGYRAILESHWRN
In general, inhibition refers to the relative decrease from the control value, in per cent. Turning to `CCNc1nc(NC(C)C)nc(N(C#N)CCOc2ccc(Cl)cc2Cl)n1`, the inhibition is 7%.

Turning to `CCOC(=O)C1C2C=CC3(CN(Cc4ccco4)C(=O)C13)O2` (stereo not given), the inhibition was 0%. The same measure for `Cc1ccc(C)c2[nH]c(=O)c(CCNC(=O)c3ccc(Br)o3)cc12`: 0%; for `CCOC(=O)CSC1=C(C#N)C(c2ccc(C)cc2)C(C(=O)OC)C(=O)N1` (stereo not given): 0%; for `COc1ccccc1NC(=O)C1CC(=O)N(c2ccc(F)cc2)C1` (stereo not given): 0%. Next, `O=C(c1ccc(CNS(=O)(=O)c2cccc(C(F)(F)F)c2)cc1)N1CCOCC1`: 0%; `Cc1ccccc1S(=O)(=O)Cc1ccc(C(=O)NCc2cccnc2)o1`: 0%. The same measure for `Cc1nc2c(-c3ccc(F)cc3)c(C)nn2c(C)c1CCC(=O)NC(C)CCc1ccco1` (stereo not given): 0%; for `CC1CCCCC1NC(=O)c1ccc(N2CCCC2=O)cc1` (stereo not given): 0%; for `Cc1cccc(NC2SC(=O)N(c3ccccc3)C2=O)c1` (stereo not given): 0%. Consider `COc1ccccc1NC(=O)CSc1nnc(-c2ccncc2)o1`, for which the inhibition was 0%.

On to `CCOC(=O)N1CCC(NC(=O)CCN2C(=O)COc3ccccc32)CC1`, for which the inhibition is 0%. Turning to `CCOc1ccc(N(CC(=O)NC2CCCCC2)S(=O)(=O)c2c(C)noc2C)cc1`, the inhibition was 0%. The same measure for `Cc1cccc(N(CC(N)=O)S(C)(=O)=O)c1C`: 0%; for `CN(Cc1ccccc1)C(=O)c1cc(-c2ccc(Br)cc2)on1`: 0%; for `FC(F)Oc1ccc(-c2csc(Cc3nnc4n3CCCCC4)n2)cc1`: 0%. The same measure for `CCOCCCNC(=O)C1CCN(S(=O)(=O)c2c(C)noc2/C=C\c2ccc(OC)cc2)CC1`: 8%; for `COC(=O)c1ccc(CN(c2ccccc2OC)S(=O)(=O)c2cccs2)o1`: 2%; for `COc1ccc(CC(=O)OCC(=O)NC(=O)NC2CCCCC2)cc1`: 7%.

Take `O=C(c1ccco1)N1CCN(C(=O)c2cc3c(s2)-c2ccccc2OC3)CC1`: the inhibition was 11%. The same measure for `C=CCn1c(SCC(=O)c2ccccc2)nnc1-c1ccc2c(c1)OCO2`: 0%; for `O=C(Nc1ccc2snnc2c1)N1CCSCC1`: 0%. Next, `Cc1cccn2c(=O)c3cc(C(=O)N4CCCc5ccccc54)n(C)c3nc12`: 0%; `Cc1ccc2nsnc2c1S(=O)(=O)N1CCN(Cc2ccc3c(c2)OCO3)CC1`: 5%; `Oc1c(I)cc(Cl)c2cccnc12`: 4%. Next, `Oc1ccc(N2CCN(C(c3ccncc3)c3nnnn3C3CCCC3)CC2)cc1` (stereo not given): 11%; `CC(C)CN(CC(C)C)C(=O)C12CCC(C)(C(=O)C1)C2(C)C` (stereo not given): 3%; `CC(CCC(=O)Nc1nncs1)C(=O)O` (stereo not given): 1%. On to `O=C(NCc1ccccc1)C1CCN(S(=O)(=O)c2cccc3cccnc23)CC1`, for which the inhibition was 0%. Next, `COc1ccc(C)cc1-n1nnnc1SC/C(O)=C(\C#N)c1nc2ccccc2[nH]1`: 4%. Turning to `O=C(Nc1ncnc2sc3c(c12)CCCCC3)c1ccco1`, the inhibition is 10%. Next, `Cc1ccc(NC(=O)c2cc(-c3ccc(C)o3)nc3ccccc23)nc1`: 0%. The same measure for `CC1(C)CC(=O)c2c(O)cc(O)cc2O1`: 3%; for `Cn1c(SCC(=O)O)nnc1C1CCCCC1`: 1%; for `CCCS(=O)(=O)N1CCN(C(=O)c2cccs2)CC1`: 0%. The same measure for `O=C(Nc1ccc(S(=O)(=O)NCCc2ccccc2)cc1)c1ccc(Br)o1`: 3%. Take `Cc1ccccc1Cn1cc(/C=N/n2cnnc2)c2ccccc21`: the inhibition is 0%. The same measure for `COc1ccc(C(=O)Cn2c(N3CCCCC3)nc3c2c(=O)n(C)c(=O)n3C)cc1OC`: 6%; for `OC(COc1ccccc1)CN1C2=NCCCN2c2ccccc21` (stereo not given): 1%; for `COc1ccc(S(=O)(=O)Cc2ccc(C(=O)N3CCN(Cc4ccccc4)CC3)o2)cc1`: 0%.

(Values after PubChem BioAssay.)
